Test results from PubChem BioAssay (EPA / NIEHS).
Values joined by “and” are separate entries in the source; they are usually repeats but may differ in a detail not shown here. Identical values can stand only once. A structure can be active in one record and inactive in another. Active and inactive are the calls of the source. How the source made its calls: active means hit-call score of the fitted dose curve at least 0.9, where 1 is the maximum; inactive means score below 0.9.

Experiments:
[1] = read-out: Interleukin-6 (IL6), IL6 (gene 3569); experiment: BSK_CASM3C_IL6: BioMAP Diversity Plus: CASM3C Assay for Interleukin-6 (IL6) Biomarker Activity for (AID 2283040); settings: primary human coronary artery smooth muscle cells; actives raise or lower the signal
[2] = read-out: Tissue plasminogen activator (tPA), PLAT (gene 5327); experiment: BSK_BE3C_tPA: BioMAP Diversity Plus: BE3C Assay for Tissue plasminogen activator (tPA) Biomarker Activity (AID 2283041); settings: primary human bronchial epithelial cells; actives raise or lower the signal
Procedure, shortened: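 ELISA read-out of tPA on human primary bronchial epithelial cells, 24 h post-dosing; bidirectional fit vs DMSO negative control/baseline.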

[3] = read-out: Interleukin-8 (IL8), CXCL8 (gene 3576); experiment: BSK_CASM3C_IL8: BioMAP Diversity Plus: CASM3C Assay for Interleukin-8 (IL8) Biomarker Activity (AID 2283042); settings: primary human coronary artery smooth muscle cells; actives raise or lower the signal;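 further: IL-8 protein level quantified by ELISA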
[4] = read-out: Human Leukocyte Antigen - DR isotype (HLADR), HLA-DRA (gene 3122); experiment: BSK_CASM3C_HLADR: BioMAP Diversity Plus: CASM3C Assay for Human Leukocyte Antigen - DR isotype (HLADR) Biomarker Activity (AID 2283043); settings: primary human coronary artery smooth muscle cells; actives raise or lower the signal;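 further: cell-surface HLA-DR protein level quantified by ELISA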
[5] = read-out: Macrophage colony-stimulating factor (MCSF), CSF1 (gene 1435); experiment: BSK_CASM3C_MCSF: BioMAP Diversity Plus: CASM3C Assay for Macrophage colony-stimulating factor (MCSF) Biomarker Activity (AID 2283044); settings: primary human coronary artery smooth muscle cells; actives raise or lower the signal;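 further: M-CSF protein amount quantified by ELISA after 24 h exposure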
[6] = read-out: Low-density lipoprotein receptor (LDLR), LDLR (gene 3949); experiment: BSK_CASM3C_LDLR: BioMAP Diversity Plus: CASM3C Assay for Low-density lipoprotein receptor (LDLR) Biomarker Activity (AID 2283045); settings: primary human coronary artery smooth muscle cells; actives raise or lower the signal;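 further: LDLR protein level on the cell surface quantified by ELISA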
[7] = read-out: Monocyte Chemoattractant Protein-1 (MCP1), CCL2 (gene 6347); experiment: BSK_CASM3C_MCP1: BioMAP Diversity Plus: CASM3C Assay for Monocyte Chemoattractant Protein-1 (MCP1) Biomarker Activity (AID 2283046); settings: primary human coronary artery smooth muscle cells; actives raise or lower the signal;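 further: MCP-1 level quantified by ELISA 24 h after dosing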
[8] = BSK_CASM3C_Proliferation: Cell Proliferation Assessment in the BioMAP Diversity Plus: CASM3C Assay (AID 2283047); settings: primary human coronary artery smooth muscle cells;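 further: sulforhodamine B total protein stain as relative cell number at 560 nm; sub-confluent cells exposed 48 h before staining; fitted both ways against DMSO so gain or loss of cell number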
[9] = read-out: Monokine induced gamma interferon (MIG), CXCL9 (gene 4283); experiment: BSK_CASM3C_MIG: BioMAP Diversity Plus: CASM3C Assay for Monokine induced gamma interferon (MIG) Biomarker Activity (AID 2283048); settings: primary human coronary artery smooth muscle cells; actives raise or lower the signal;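 further: MIG protein level measured by ELISA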
[10] = read-out: serum amyloid A (SAA), SAA1 (gene 6288); experiment: BSK_CASM3C_SAA: BioMAP Diversity Plus: CASM3C Assay for serum amyloid A (SAA) Biomarker Activity (AID 2283049); settings: primary human coronary artery smooth muscle cells; actives raise or lower the signal;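 further: SAA protein level quantified by ELISA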
[11] = BSK_CASM3C_SRB: Viability Assessment in the BioMAP Diversity Plus: CASM3C Assay (AID 2283050); settings: primary human coronary artery smooth muscle cells;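 further: total protein by SRB staining as cytotoxicity measure in parallel cultures; cells exposed to compound for 24 h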
[12] = read-out: Thrombomodulin, THBD (gene 7056); experiment: BSK_CASM3C_Thrombomodulin: BioMAP Diversity Plus: CASM3C Assay for Thrombomodulin Biomarker Activity (AID 2283051); settings: primary human coronary artery smooth muscle cells; actives raise or lower the signal;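 further: thrombomodulin protein level measured by ELISA 24 h after dosing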
[13] = read-out: Tissue Factor, F3 (gene 2152); experiment: BSK_CASM3C_TissueFactor: BioMAP Diversity Plus: CASM3C Assay for Tissue Factor Biomarker Activity (AID 2283052); settings: primary human coronary artery smooth muscle cells; actives raise or lower the signal;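 further: cell surface tissue factor protein level read by ELISA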
[14] = read-out: Interferon-gamma inducible Protein 10 (IP10), CXCL10 (gene 3627); experiment: BSK_hDFCGF_IP10: BioMAP Diversity Plus: hDFCGF Assay for Interferon-gamma inducible Protein 10 (IP10) Biomarker Activity (AID 2283053); settings: primary human foreskin fibroblasts; actives raise or lower the signal
Procedure, shortened: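 ELISA read-out of IP-10 (CXCL10) from primary human skin fibroblasts, 24 h after compound addition. Gain or loss of signal versus DMSO baseline, bidirectional curve fitting.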

[15] = read-out: Urokinase-type plasminogen activator receptor (uPAR), PLAUR (gene 5329); experiment: BSK_CASM3C_uPAR: BioMAP Diversity Plus: CASM3C Assay for Urokinase-type plasminogen activator receptor (uPAR) Biomarker Activity (AID 2283054); settings: primary human coronary artery smooth muscle cells; actives raise or lower the signal;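 further: cell-surface uPAR protein level quantified by ELISA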
[16] = read-out: Vascular cell adhesion molecule 1 (VCAM1), VCAM1 (gene 7412); experiment: BSK_CASM3C_VCAM1: BioMAP Diversity Plus: CASM3C Assay for Vascular cell adhesion molecule 1 (VCAM1) Biomarker Activity (AID 2283055); settings: primary human coronary artery smooth muscle cells; actives raise or lower the signal;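 further: VCAM-1 protein level quantified by ELISA on the cells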
[17] = read-out: Collagen III, COL3A1 (gene 1281); experiment: BSK_hDFCGF_CollagenIII: BioMAP Diversity Plus: hDFCGF Assay for Collagen III Biomarker Activity (AID 2283056); settings: primary human foreskin fibroblasts; actives raise or lower the signal
Procedure, shortened: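 Cells: human foreskin fibroblasts, primary. Dosing followed by 24 h incubation, then ELISA for collagen III. Both increases and decreases scored relative to DMSO.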

[18] = read-out: Epidermal growth factor receptor (EGFR), EGFR (gene 1956); experiment: BSK_hDFCGF_EGFR: BioMAP Diversity Plus: hDFCGF Assay for Epidermal growth factor receptor (EGFR) Biomarker Activity (AID 2283057); settings: primary human foreskin fibroblasts; actives raise or lower the signal
Procedure, shortened: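 ELISA readout of EGFR on human dermal fibroblasts (primary foreskin cells), 24 h post-dosing; bidirectional curve fit vs DMSO baseline, gain or loss of signal scored.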

[19] = read-out: Interleukin-8 (IL8), CXCL8 (gene 3576); experiment: BSK_hDFCGF_IL8: BioMAP Diversity Plus: hDFCGF Assay for Interleukin-8 (IL8) Biomarker Activity (AID 2283058); settings: primary human foreskin fibroblasts; actives raise or lower the signal
Procedure, shortened: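 IL-8 levels from compound-treated primary human fibroblasts were read by ELISA at 24 h, with DMSO serving as baseline for bidirectional fitting.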

[20] = BSK_hDFCGF_Proliferation: Cell Proliferation Assessment in the BioMAP Diversity Plus: hDFCGF Assay (AID 2283059); settings: primary human foreskin fibroblasts;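 further: curves fitted for both rise and fall of signal versus DMSO baseline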
Procedure, shortened: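 This proliferation readout used SRB total-protein staining of human foreskin fibroblasts […], normalized to DMSO with bidirectional curve fitting.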

Measured: AC50

CCOc1ccc2[nH]cc(C(=O)NCc3ccccc3)c(=O)c2n1
active: [18] 3970 nM
inactive: all other assays above

CCCCCCCC/C=C\CCCCCCCC(=O)OC[C@@H](O)[C@H]1OC[C@H](O)[C@H]1O
inactive: all assays above

OC(O)(C(F)C(O)(O)C(F)(F)F)C(F)(F)F
inactive: [1] | [3] | [4] | [5] | [6] | [7] | [8] | [10] | [11] | [12] | [14] | [15] | [16] | [17] | [18] | [19]
active: [2] 24.6 µM and 20.5 µM | [9] 33.3 µM and 28.2 µM | [10] 49100 nM | [13] 19 µM and 13.4 µM | [14] 19600 nM | [20] 9.21 µM and 7.73 µM

CCCC(CCC)C(=O)O
inactive: all assays above

Cc1ncc([C@@H](CCCCCCc2ccc3c(n2)NCCC3)CC(=O)O)cn1
active: [8] 3970 nM | [15] 148 nM
inactive: all other assays above

CCCCOC(=O)c1ccccc1
inactive: all assays above

NNC(=O)c1ccncc1
inactive: all assays above

CC(C)c1nnc2ccc(-c3ocnc3-c3cc(F)ccc3F)cn12
active: [1] 552 nM | [3] 628 nM | [4] 561 nM | [6] 551 nM | [14] 628 nM | [16] 354 nM | [20] 5.62 µM
inactive: all other assays above

c1ccc2ncccc2c1
inactive: all assays above

CCCCCOC(C)=O
inactive: all assays above

C[C@]12C=CC(=O)C=C1CC[C@H]1[C@@H]3C[C@@H](O)[C@](O)(C(=O)CO)[C@@]3(C)C[C@H](O)[C@@]12F
active: [1] 356 nM | [3] 246 nM | [4] 148 nM | [5] 417 nM | [7] 148 nM | [10] 354 nM | [12] 3970 nM | [13] 149 nM | [20] 0.818 µM
inactive: all other assays above

FC(F)(F)COC(OCC(F)(F)F)OCC(F)(F)F
inactive: all assays above

OCCOCCOCCO
inactive: all assays above
